Screening data as filed in PubChem BioAssay.
Sampled rows, rich in hits. Any-hit rate of the full collection: about 19%.
MARV entry inh: inhibitors of Marburg virus binding or cell entry | actives 1.8% (n = 300,000) | Marburg virus pseudotyped entry inhibition, cell reporter | AID 540276 | Potency, µM (top dose mostly 37.8 µM), inactives show at the top dose activity change, negative = inhibition, hits mostly inhibitors; calls by dose curve; tested in HEK293 cells; note: potency is the fitted concentration of half-maximal effect; % is set by controls: 0 for no effect and ±100 for the full control effect
Pf growth 96h: inhibits malaria parasite growth, 96 h; actives 6.9% (n = 320,000); P. falciparum luciferase reporter growth, 96 h; Potency, µM (titrated, usually from 28.7 µM), without a hit: at the highest dose activity change, negative = inhibition, most hits filed as inhibitors; note: potency is the fitted concentration of half-maximal effect; % is set by controls: 0 for no effect and ±100 for the full control effect
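Erythrocytes infected with luciferase-expressing P. falciparum were dispensed at 2% hematocrit and 0.05% parasitemia (final), then incubated with compounds 96 hours at 37 C in 5% CO2. Luminescence after detection reagent addition reported growth.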
CHX counter: affects cycloheximide protein synthesis inhibition readout, counter-screen; cell reporter, cycloheximide protein synthesis inhibition counterscreen; AID 2314; max response, %; actives 12% (n = 300,000); in the data active = max response mostly above about 13%, no sharp cut-off; inactive = mostly below about 14%; note: read at 38.3 µM for the half of the compounds with a filed dose; 0% is about no effect
Pf growth 48h: inhibits P. falciparum growth in the first generation, 48 h; P. falciparum luciferase growth in erythrocytes, 48 h; actives 5.9% (n = 310,000); Potency, µM (top dose mostly 28.7 µM), for inactives: at the highest dose activity change, negative = inhibition, hits mostly inhibitors; note: potency is the fitted concentration of half-maximal effect; % is set by controls: 0 for no effect and ±100 for the full control effect
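Cell-based growth assay: transgenic P. falciparum expressing firefly luciferase, cultured in red cells within RPMI 1640 containing 0.5% w/v Albumax, 24 mM bicarbonate and gentamycin. A drop in luciferase activity indicates inhibition.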
Shiga inhibitor: Shiga toxin inhibition; Vero cells, Shiga toxin protein synthesis inhibition reporter; inhibition, % at 38.7 µM; actives 9.2% (n = 290,000); in the data active = inhibition mostly above about 28%, no sharp cut-off; inactive = mostly below about 43%; note: 0% is about no effect
LASV entry inh: blocks Lassa virus binding to or entry into cells | Lassa virus pseudotype entry inhibition, cell reporter | actives 1.2% (n = 300,000) | Potency, µM (top dose mostly 37.9 µM), without a hit: at the highest dose activity change, negative = inhibition, hits mostly inhibitors; calls by dose curve; tested in HEK293 cells; note: potency is the fitted concentration of half-maximal effect; % is set by controls: 0 for no effect and ±100 for the full control effect; nearly all actives have a fitted effect of over 50% in size
Numbers without * were called inactive; ? = inconclusive; / = no result given; + = active, no number; [ ] = another dose, or the depositor's remark. Unless noted, calls come from the whole dose curve; as a rule, active = well fitted inhibition curve with a large enough effect; inconclusive = small, poorly fitted or top-dose-only effect, or another doubt; inactive = no such curve, though single readings can be large or run the other way.

SMILES | MARV entry inh | Pf growth 96h | CHX counter | Pf growth 48h | Shiga inhibitor | LASV entry inh
Cc1ccc(-c2onc3ccc(C=O)cc23)cc1 | 11% | 194% | 59* | / | 99* | 24%
O=C(NNC(=O)c1nn(-c2ccc(F)cc2)ccc1=O)c1ccc(C(F)(F)F)cc1 | 5% | 31% | -2 | 57% | 10 | ?
CC(=O)Nc1nnc(SCC(=O)N2CCCc3ccccc32)s1 | / | -6% | -6 | -12% | -1 | /
COCCCN=Cc1c(C)[nH]n(-c2ccc(Br)cc2Br)c1=O | -7%[46.1 µM] | 17% | 35 | 25% | 16 | 1%[46.1 µM]
CCC(C(=O)NCCc1ccccc1OC)n1nc(C)c2c(C)n(-c3ccccc3)nc2c1=O (stereo not drawn) | / | 12µM* | -2 | -17% | 2 | /
C/C(=N\Nc1ccc([N+](=O)[O-])cc1)c1ccc(N2CCOCC2)cc1 | 13%[46.1 µM] | 95% | -3 | 2% | -12 | 0%
COc1ccc(OC)c(NC(=O)c2ccc(CN(c3cc(Cl)ccc3C)S(=O)(=O)c3ccccc3)cc2)c1 | ? | ? | -2 | 1.5µM* | -1 | -15%
CCOC(=O)C1=C(C)NC(C)=C(C(=O)OCC)C1c1ccc(Br)o1 | -44% | 12µM* | -5 | ? | -2 | -3%
Cc1ccc(Nc2nnc(SCC(=O)Nc3ccc(S(=O)(=O)N4CCOCC4)cc3)s2)cc1 | 26% | / | 49* | 26% | 111* | ?
COC(=O)c1cc(NC(=O)c2ccccc2)c(=O)oc1C | 1%[46.1 µM] | 44% | 13 | 0% | 22 | 10%
COc1ccccc1CN(C)C(=O)C1COc2ccccc2O1 (stereo not drawn) | 3% | / | -2 | 3% | 16 | -21%
FC(F)Oc1ccc(NC(=S)N2CCc3ccccc32)cc1 | 29%[46.1 µM] | 54% | 36* | 26% | 78* | 8%
O=C(Oc1cc2oc(=O)c3c(c2cc1Cl)CCCC3)c1ccco1 | ? | -18% | -3 | 7% | 11 | -6%
CN(c1cccc(NC(=O)COc2ccc(Cl)cc2Cl)c1)S(C)(=O)=O | ? | 108% | 19* | 152% | 54* | ?
CN1C[C@@H]2C(c3ccccc3)C3(c4cccnc4)CC2(C3)[C@H]1c1ccccc1 (stereo partly drawn) | / | 12µM* | -3 | 12µM* | -7 | /
COc1ccccc1CCn1cc(C#N)c(=O)[nH]c1=O | / | 59% | -1 | 48% | 7 | /
Cc1ccc(C(=O)NCCc2cccs2)cc1 | 1.8µM* | ? | 1 | 223% | -13 | ?
O=C(NNc1nc2ccccc2s1)c1ccccc1F | ? | -26% | 29* | 8% | 59* | 9%
COc1ccc(C(C)=O)cc1CSc1nc2ccccc2o1 | 9% | -14% | -1 | -26% | -8 | 20%
O=C(Nc1ccc2c(c1)OCCO2)C(=O)c1c[nH]c2ccccc12 | ? | 27% | 29 | 97% | 21* | ?
CCOc1ccc(-c2c(C)nn3c(C)c(C(=O)Nc4ccccc4C(=O)OC)cnc23)cc1OCC | / | / | / | / | / | 0%[46.1 µM]
Cc1cc(C)n(CCc2nc(-c3ccc(F)cc3)cs2)n1 | 13%[46.1 µM] | ? | 36* | ? | 78* | 3%[46.1 µM]
CC(C)CNC(=O)c1oc2ccccc2c1COc1ccccc1 | -20%[46.1 µM] | 10µM* | -5 | 12µM* | -12 | ?
COc1ccc(-c2cc(C(F)(F)F)n3nc(C(=O)NCC45CC6CC(CC(C6)C4)C5)cc3n2)cc1 | 1%[46.1 µM] | / | / | / | / | -16%[46.1 µM]
O=C(N/N=C\c1cn[nH]c1-c1ccc(Cl)cc1)c1cccs1 | / | 12% | 36* | 19% | 81* | /
SMILES | MARV entry inh | Pf growth 96h | CHX counter | Pf growth 48h | Shiga inhibitor | LASV entry inh
CC(=O)N1CCN(C(=O)c2ccc3oc(CCCc4ccccc4)nc3c2)CC1 | / | 13µM* | 35* | 0% | 16 | /
O=C(O)CCNS(=O)(=O)c1ccc2c(c1)CCCC2 | -22%[46.1 µM] | 10% | -1 | 57% | 15 | -10%[46.1 µM]
CCOC(=O)c1[nH]c(C)c(C(=O)OCc2ccc(C)cc2)c1C | -11%[46.1 µM] | 34% | -4 | 15% | -5 | /
CCN1C(=O)[C@H]2[C@@H](c3ccc(-c4ccc(C(C)=O)cc4)c(OC)c3)N[C@@](Cc3ccccc3)(C(=O)OC)[C@H]2C1=O | / | 9.3µM* | / | 8.3µM* | / | /
O=C(N/N=C/c1ccccn1)c1cccc(S(=O)(=O)Nc2ccccc2Cl)c1 | 8%[46.1 µM] | 12% | -1 | ? | -8 | -1%
Cc1cc(OCC(O)CN)ccc1Cl (stereo not drawn) | 17% | 0.74µM* | -2 | 24% | -13 | ?
COc1cc(CN2CCN(CCCc3ccccc3)CC2CCO)cc(OC)c1 (stereo not drawn) | ? | 2% | 1 | 0% | / | -15%[46.1 µM]
CNS(=O)(=O)c1cn(CC(=O)N2CCN(c3ccc(OC)cc3)CC2)cc1S(=O)(=O)NC | / | / | / | / | / | -6%[46.1 µM]
CCCCc1cc(=O)oc2c(C)c(OCC(=O)NCC3CCC(C(=O)O)CC3)ccc12 (stereo not drawn) | / | 10µM* | 1 | 40% | -4 | /
CCOC(=O)C1CCCN(C(=O)c2ccc3c(c2)sc2nc(-c4cccc(OC)c4)cn23)C1 (stereo not drawn) | / | / | / | / | / | 2%[46.1 µM]
COCCCNC(=O)c1ccc2c(=O)n(Cc3ccc(Cl)cc3)c(=S)[nH]c2c1 | / | 35% | 1 | -30% | -8 | /
COc1ccccc1-c1c(C)nn2c(N3CCC4(CC3)OCCO4)cc(C)nc12 | ? | 12% | -1 | ? | -11 | ?
Cc1ccc(NC(=O)Cn2c(=O)n(CCCC(=O)NCc3ccco3)c(=O)c3ccccc32)cc1 | 2% | ? | -2 | 10% | -3 | -4%
CCCCn1c(N)c(N(CC(C)C)C(=O)C(C)SCc2nc3sc(C)c(C)c3c(=O)[nH]2)c(=O)[nH]c1=O (stereo not drawn) | 21% | 7% | / | 12µM* | / | 0%
Cc1cccc(NC(=O)Cc2noc3ccccc23)c1 | ? | 262% | 48* | 207% | 74* | ?
Cc1cccc(Nc2c3c(nc4ncnn24)CCC3)c1 | / | -4% | 7 | ? | -5 | /
COc1cc(C2C(C#N)=C(N)Oc3cc(C)n(CCN4CCOCC4)c(=O)c32)cc(OC)c1OC (stereo not drawn) | 0% | / | 41* | ? | 52 | 0%
COc1ccccc1N=c1oc2cc(O)ccc2cc1C(=O)NCC1CCCO1 (stereo not drawn) | -2% | ? | 17* | ? | 12 | 4%
O=C(CSC1=NCCS1)Nc1nc2ccccc2s1 | -14% | -11% | 28* | 91% | 81* | 8%
CC(C)NC(=O)NC1C2CC3CC(C2)CC1C3 (stereo not drawn) | 6% | 10µM* | 1 | ? | -1 | 0%
COC(=O)c1ccc(OCC(O)CN2CCc3cc(OC)c(OC)cc3C2c2ccccc2)cc1 (stereo not drawn) | ? | 10µM* | -2 | ? | -5 | ?
Cc1ccc(-c2c(C(=O)NC(C)C)oc(=O)c3ccccc23)cc1 | 3%[46.1 µM] | ? | 2 | -6% | -11 | -8%[46.1 µM]
O=C1CSC(c2cccnc2)N1Cc1ccc(Cl)cc1Cl (stereo not drawn) | -15%[46.1 µM] | 9.3µM* | -2 | ? | 20 | -8%[46.1 µM]
Cc1cc(=O)n2[nH]c(NCc3c(F)cccc3Cl)nc2n1 | 5%[46.1 µM] | -2% | -3 | 6% | -13 | -7%
COC(=O)c1ccc(NC(=O)CSc2nnc(COc3ccc4c(c3)CCCC4)o2)cc1 | -16% | 1.9µM* | 3 | -7% | -17 | -18%
CCOC(=O)N1CCN(CC(=O)Nc2nc3ccccc3s2)CC1 | 3% | ? | -2 | 17% | / | ?
